Assay outcomes as filed in PubChem BioAssay.
In the library only some 3.7% were active in any assay of this set; here they are far more common.
NLRP3 yeast inh = NALP3 inhibition in yeast; Yeast reconstituted NLRP3/ASC/caspase-1, beta-gal luminescence, 24 h; inhibition, % at 10 µM; 0.39% of 330,000 active; AID 2825;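 active = inhibition of 50% or more; inactive = inhibition below 50%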;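 also: plate controls were induced DMSO wells for no effect and uninduced yeast grown without galactose for full effect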
PfHsp90 yeast 2 = growth inhibition of yeast expressing Plasmodium Hsp90. inhibition, % at 9.4 µM. 0.32% of 310,000 active. S. cerevisiae expressing PfHsp90, BacTiter-Glo ATP, 48 h; yeast lacking PDR1 and PDR3 efflux regulators;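 active = every replicate shows inhibition above about 80%, whatever the replicate mean, limit read from the data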;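 also: 0% = DMSO neutral controls and 100% = 20 µM radicicol positive controls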
TIM10 inh = TIM10 yeast growth inhibition. S. cerevisiae TIM10 strain growth, BacTiter-Glo luminescence, 24 h. inhibition, % at 10 µM. 1.4% of 330,000 active;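 active = inhibition of 40% or more at the single tested concentration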;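 also: wild-type TIM10 isogenic control strain grown at permissive 25 °C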
tim10-1 inh = inhibits growth of tim10-1 mutant yeast. inhibition, % at 20 µM. 2.2% of 330,000 active. S. cerevisiae tim10-1 ts strain growth, BacTiter-Glo, 24 h;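 active = inhibition of at least 40%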;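 also: mutant grown at 25 °C; 0% = DMSO wells with yeast and 100% = wells holding no yeast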
tim23-1 inh = tim23-1 yeast growth inhibition; 1.3% of 330,000 active; S. cerevisiae tim23-1 growth, BacTiter-Glo luminescence, 24 h; inhibition, % at 20 µM; AID 463212;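 active = growth inhibition of the mutant yeast at or above 50%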;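 also: temperature-sensitive mutant grown at 25 °C; plate controls were DMSO-treated mutant yeast for no effect and medium wells lacking yeast for full effect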
tim10-1 conf = tim10-1 yeast growth inhibition, confirmed; shares compounds with tim10-1 inh; S. cerevisiae tim10-1 ts strain growth, BacTiter-Glo, 24 h; inhibition, % at 20 µM; 56% of 7,400 active;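 active = inhibition of yeast growth at or above a set limit in either of two repeat tests at 20 µM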;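 also: tim10-1 mutant grown at permissive 25 °C to find synthetic lethal compounds; 0% = DMSO yeast wells and 100% = medium wells without yeast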
tim10 confirm = confirmation of TIM10 yeast growth inhibitors; AID 463215; shares compounds with TIM10 inh; 63% of 4,600 active; inhibition, % at 10 µM; S. cerevisiae tim10 strain growth, BacTiter-Glo luminescence, 24 h;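 active = inhibition of yeast growth at or above a set limit in either of two replicates at 10 µM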;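 also: this counterscreen used the strain with wild-type TIM10; 0% = yeast with DMSO and 100% = medium wells lacking yeast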
tim23-1 conf = tim23-1 yeast growth inhibition, confirmed. shares compounds with tim23-1 inh. S. cerevisiae tim23-1 growth, BacTiter-Glo luminescence, 24 h. inhibition, % at 20 µM. 83% of 4,400 active;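 active = inhibition above about 39% in either of two replicate wells at 20 µM, limit read from the data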;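 also: temperature-sensitive tim23-1 mutant grown at 25 °C; 0% = DMSO wells with yeast and 100% = medium wells without yeast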
Starred values were filed as active, the others as inactive; x = no result shown.

SMILES	NLRP3 yeast inh	PfHsp90 yeast 2	TIM10 inh	tim10-1 inh	tim23-1 inh	tim10-1 conf	tim10 confirm	tim23-1 conf
COc1ccc(/C=N/Nc2cc(N3CCCC3)nc(N3CCCC3)n2)cc1	14.0	5.0	26.9	44.9*	67.5*	18.1	x	44.1*
COc1cc2cc(/C=C/C(=O)c3ccco3)c(Cl)nc2cc1OC	4.4	-31.0	35.6	36.4	49.3	x	x	x
COc1ccc2[nH]c(N=Nc3ccccc3C)c(O)c2c1	12.0	18.9	15.5	14.1	6.0	x	x	x
O=C(NCCSCc1ccco1)Nc1cc(Cl)cc(Cl)c1	15.2	-5.6	33.8	46.1*	53.6*	35.0*	x	55.5*
Cc1ccc(N(C)S(=O)(=O)c2cccc(C(=O)Nc3nc4ccccc4[nH]3)c2)cc1	11.9	-17.3	34.3	40.7*	56.3*	41.6*	x	53.3*
COCCN1CCC(CO)C1 (stereo not drawn)	x	-21.0	x	x	x	x	x	x
Cc1ccnc(Nc2nc(-c3sc(C)nc3C)cs2)c1	-9.5	5.4	38.7	48.2*	82.2*	25.2	x	58.5*
COc1ccc(-c2nnc(SCC(=O)Nc3cc(S(=O)(=O)N4CCCCC4)ccc3Cl)n2N)cc1	13.8	-1.0	11.2	15.4	17.8	x	x	x
CCOC(=O)c1c(C)oc2c1C(=O)c1ccccc1C2=O	-3.8	-32.1	72.5*	71.8*	78.9*	73.6*	64.4*	93.9*
O=C1C(=O)c2c(C(=O)c3ccccc3)coc2-c2ccccc21	0.8	-22.6	73.7*	93.0*	70.8*	91.2*	81.0*	64.6*
Brc1ccc(C2=CC(c3cccs3)n3ncnc3N2)cc1 (stereo not drawn)	22.6	7.2	36.2	50.0*	51.6*	38.5*	x	53.8*
Cc1ccc(O)c(Sc2cc(C)ccc2O)c1	27.4	-20.5	26.9	47.2*	52.9*	27.8	x	44.9*
Oc1ccccc1N=Cc1c(O)ccc2oc3c(c12)CCCC3	28.6	-55.5	38.2	46.8*	52.1*	55.2*	x	72.8*
O=C(CSc1nc2ccccc2c(=O)n1-c1ccc(F)cc1F)Nc1ccc2c(c1)CCC2	3.8	-7.5	-0.9	32.5	16.8	x	x	x
O=S(=O)(Cc1ccc(Cl)cc1)CC(O)COCc1ccccc1 (stereo not drawn)	14.4	8.9	23.7	23.2	20.6	x	x	x
COc1cc2c(cc1Cl)C(=O)C(F)(c1ccccc1)C(=O)N2 (stereo not drawn)	11.0	7.2	15.3	23.5	22.7	x	x	x
Cc1ccc(CNc2oc(-c3cccs3)nc2C#N)cc1	37.9	-12.3	17.8	43.7*	52.2*	25.8	x	46.5*
S=C(NCCCN1CCOCC1)N1CCN(c2nc(-c3ccc(Cl)cc3)cs2)CC1	8.0	11.9	30.4	17.1	27.4	x	x	x
O=C(Nc1ccc(F)cc1)c1ccc(S(=O)(=O)N2CCCC2)cc1	7.1	-10.7	-17.2	18.7	21.3	x	x	x
N#C/C(=C\c1c(Cl)cccc1Cl)c1nc2ccccc2[nH]1	5.4	-11.8	48.0*	62.5*	61.3*	52.9*	52.2*	72.7*
O=S(=O)(Nc1nc2ccccc2nc1NCc1ccco1)c1ccccc1	8.5	-0.9	22.0	12.3	29.9	x	x	x
Cc1ccc(S(=O)(=O)Nc2ccc(S(=O)(=O)Nc3nccs3)cc2)c([N+](=O)[O-])c1	14.4	-23.5	52.0*	53.8*	50.2*	55.2*	46.6*	52.2*
CCOC(=O)N1CCC(NC(=O)c2ccccc2C(=O)O)CC1	-1.9	2.0	12.7	12.2	7.1	x	x	x
COc1cc(/C=C2\SC(c3ccc(C)cc3)=NC2=O)cc(OC)c1O	5.6	-16.7	44.2*	54.5*	53.1*	37.5*	39.9*	48.7*
CC(=O)NC(=S)Nc1ccc2oc(=O)ccc2c1	13.8	2.6	8.0	8.8	-9.7	x	x	x
SMILES	NLRP3 yeast inh	PfHsp90 yeast 2	TIM10 inh	tim10-1 inh	tim23-1 inh	tim10-1 conf	tim10 confirm	tim23-1 conf
O=C(Nc1ccc(-c2cn3ccccc3n2)cc1)c1ccc(Cl)cc1	17.6	-26.8	2.6	-5.0	11.5	x	x	x
Clc1ccc2[nH]c(-c3ccccc3)cc2c1	0.1	-47.8	39.4	49.9*	61.4*	45.0*	x	73.2*
Cc1nc(SCC(C)C)[nH]c(=O)c1Cc1ccccc1	-6.0	-46.0	7.5	5.5	0.0	x	x	x
O=C(COC(=O)/C=C/c1cccc(Br)c1)NC1CCCCC1	12.7	13.4	-2.2	4.6	4.2	x	x	x
CCc1c(C)c(C#N)c2nc3ccccc3n2c1NCCN(C)C	36.1	17.3	57.9*	62.7*	58.7*	56.1*	34.1*	64.8*
COc1cccc2sc(N(CCN(C)C)C(=O)/C=C/c3cccs3)nc12	23.8	13.2	-0.6	14.0	15.8	x	x	x
CC(=O)n1nc2nc(C)cc(C)c2c1N	-11.7	2.1	-4.6	6.3	9.3	x	x	x
CC(=O)COc1ccc2c3c(c(=O)oc2c1)CCCC3	15.2	-12.4	7.5	13.2	20.6	x	x	x
Cc1nn2c(-c3ccncc3)nnc2c2ccccc12	17.0	-58.8	76.0*	56.8*	51.6*	65.1*	74.5*	42.6*
Cc1nnc(NC(=O)c2ccc3ccccc3n2)s1	24.4	0.5	32.8	-11.4	44.9	x	x	x
O=C(c1ccc([N+](=O)[O-])o1)N1CCc2ccccc21	23.6	-13.4	67.3*	65.5*	77.3*	76.9*	79.1*	85.7*
Cc1ccc2c(c1)/C(=C/c1ccc(F)cc1)C(=O)N2	40.5	-3.9	65.6*	58.8*	61.6*	71.3*	77.1*	50.1*
COc1ccc(C(c2c(C)[nH][nH]c2=O)c2c(C)[nH][nH]c2=O)cc1Br	34.8	-15.2	38.6	14.2	35.1	x	x	x
Nc1nc(SCc2cccc([N+](=O)[O-])c2)n[nH]1	9.1	0.4	3.4	1.4	0.1	x	x	x
CN1CCN(C2=Cc3cc(Cl)ccc3Sc3cc(F)ccc32)CC1	24.2	-5.1	-15.2	56.8*	78.1*	39.6*	x	66.6*
NC(=S)N/N=C/c1cccc(/C=N/NC(N)=S)c1	14.0	-12.6	12.8	-10.1	-5.7	x	x	x
CCOC(=O)C1=C(CC)Nc2ccccc2N=C1NC(=O)Nc1ccc(Cl)c(Cl)c1	9.6	103.7*	69.8*	78.6*	76.1*	71.1*	-25.4	71.8*
CC1CN(S(=O)(=O)c2cc(C(=O)N3CCCCC3C)ccc2Cl)CC(C)O1 (stereo not drawn)	-13.0	9.2	16.6	9.8	14.0	x	x	x
